High-throughput results (PubChem BioAssay)
This is a sample that favours compounds with a hit; in the whole collection about 1.1% have one here.
NR5A2 inv ag: inverse agonists of human LRH-1 (NR5A2); 0.13% of 360,000 active; inhibition, % at 3.6 µM; HEK293T StAR-luciferase reporter, LRH-1 transfected, 24 h; AID 602396;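 active = inhibition above the mean inhibition of all tested compounds plus 3 SD, cut at about 73% in these data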;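 also: 0% = DMSO wells and 100% = reporter-only cells lacking LRH-1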
GalR3 antagonist: blocks the human galanin receptor 3; 0.44% of 360,000 active; O60755; HEK293 GalR3-CNG cAMP membrane potential fluorescence; galR3 body fused to GalR1 C-terminus; inhibition, % at 3 µM;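 active = inhibition above the screen-wide average plus 3 SD, cut at about 13% in these data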;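 also: forskolin and galanin both at EC90 stimulate the cells; cAMP rise reported by CNG channel membrane potential dye signal; 0% = forskolin plus galanin with DMSO and 100% = forskolin alone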
SRC3 inh: human NCOA3 inhibition; Q9Y6Q9; HEK293 GAL4-SRC3 luciferase reporter, luminescence; inhibition, % at 3.6 µM; 0.17% of 360,000 active;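 active = inhibition above a per-campaign cutoff, the mean of all compounds plus 3 SD, cut at about 60% in these data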;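 also: 0% = DMSO-treated cells and 100% = gossypol-treated cells at 36 µM; higher means less SRC3-driven luciferase light from the GAL4 reporter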
SRC2 inh: inhibits human steroid receptor coactivator 2; HEK293 GAL4-SRC2 luciferase reporter, luminescence; inhibition, % at 9 µM; 0.17% of 370,000 active; AID 651957;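 active = inhibition above the mean inhibition of all tested compounds plus 3 SD, set per campaign, cut at about 52% in these data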;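 also: 0% = DMSO treated cells and 100% = cells given Gossypol at 36 µM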
COUP-TFII inh: NR2F2 (human) inhibition, primary screen | P24468 | HEK293T NGFI-A luciferase reporter, luminescence | inhibition, % at 8.6 µM | 0.7% of 370,000 active;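 active = inhibition above a per-plate cutoff, mean inhibition of test wells between control levels plus 3 SD, cut at about 38% in these data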;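 also: cells cotransfected with COUP-TFII expression vector driving the NGFI-A reporter; 0% = median of COUP-TF2 test wells and 100% = reporter-only cells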
NCOA1 inh: inhibits human SRC1 coactivator. HEK293 GAL4-SRC1 luciferase reporter, luminescence. inhibition, % at 3.6 µM. 0.12% of 360,000 active. AID 588354;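 active = inhibition above the campaign mean plus 3 SD, with each screening campaign given its own cutoff, cut at about 60% in these data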;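 also: 0% = DMSO treated cells and 100% = gossypol at 36 µM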
Target sequence (Q15788 whole entry, looked up, the tested form may be a part): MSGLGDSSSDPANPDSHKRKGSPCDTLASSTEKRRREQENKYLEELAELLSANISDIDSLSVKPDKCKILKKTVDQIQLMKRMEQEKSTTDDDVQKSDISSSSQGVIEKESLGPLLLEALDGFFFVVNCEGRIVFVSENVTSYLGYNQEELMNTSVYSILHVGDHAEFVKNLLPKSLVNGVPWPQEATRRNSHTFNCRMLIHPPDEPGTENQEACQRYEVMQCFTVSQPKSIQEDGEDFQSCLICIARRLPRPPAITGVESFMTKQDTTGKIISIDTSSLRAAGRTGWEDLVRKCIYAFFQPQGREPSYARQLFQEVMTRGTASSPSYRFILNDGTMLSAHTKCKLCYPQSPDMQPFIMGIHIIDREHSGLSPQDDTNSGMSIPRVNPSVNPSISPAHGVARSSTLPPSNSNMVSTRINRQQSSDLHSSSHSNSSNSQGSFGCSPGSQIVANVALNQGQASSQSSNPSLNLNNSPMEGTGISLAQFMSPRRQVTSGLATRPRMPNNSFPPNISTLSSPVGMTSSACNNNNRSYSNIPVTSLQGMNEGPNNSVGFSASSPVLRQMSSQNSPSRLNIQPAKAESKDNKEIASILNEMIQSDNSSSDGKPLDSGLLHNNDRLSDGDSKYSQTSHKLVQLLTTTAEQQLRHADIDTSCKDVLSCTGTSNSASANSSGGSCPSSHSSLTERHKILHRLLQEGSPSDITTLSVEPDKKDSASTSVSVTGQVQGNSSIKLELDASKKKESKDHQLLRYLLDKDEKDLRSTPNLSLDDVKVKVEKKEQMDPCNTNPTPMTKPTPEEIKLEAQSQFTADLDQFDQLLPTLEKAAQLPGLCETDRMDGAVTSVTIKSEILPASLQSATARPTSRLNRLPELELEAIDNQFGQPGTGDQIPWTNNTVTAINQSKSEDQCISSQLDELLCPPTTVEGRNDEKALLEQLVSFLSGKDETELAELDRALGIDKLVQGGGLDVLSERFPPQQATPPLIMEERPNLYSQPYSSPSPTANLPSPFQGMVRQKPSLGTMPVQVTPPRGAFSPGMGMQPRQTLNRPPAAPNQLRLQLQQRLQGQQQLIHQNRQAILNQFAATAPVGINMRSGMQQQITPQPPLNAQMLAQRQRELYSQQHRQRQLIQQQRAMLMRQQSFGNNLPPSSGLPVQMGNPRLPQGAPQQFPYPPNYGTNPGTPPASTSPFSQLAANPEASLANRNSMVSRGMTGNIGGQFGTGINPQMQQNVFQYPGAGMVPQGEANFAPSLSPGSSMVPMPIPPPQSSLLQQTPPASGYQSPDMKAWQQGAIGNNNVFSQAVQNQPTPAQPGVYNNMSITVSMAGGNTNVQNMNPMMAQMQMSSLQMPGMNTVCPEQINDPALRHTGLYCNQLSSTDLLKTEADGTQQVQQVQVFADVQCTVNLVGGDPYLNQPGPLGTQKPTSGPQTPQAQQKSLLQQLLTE
GalR3 antag conf: GalR3 (human) antagonism, confirmation | shares compounds with GalR3 antagonist | HEK293 GalR3 CNG cAMP biosensor, membrane potential fluorescence; galR3 fused to GalR1 carboxy tail; challenged with forskolin and galanin at EC90 | inhibition, % at 3 µM | 59% of 1,600 active;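 active = inhibition above the primary screen's cutoff, the mean inhibition of all screened compounds plus 3 SD, cut at about 13% in these data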;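 also: 0% = forskolin plus galanin and 100% = forskolin alone with DMSO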
HEK-CNG parental: parental cell agonism counter-screen for GalR3 antagonists; shares compounds with GalR3 antagonist; HEK293-CNG parental cells, cAMP membrane potential fluorescence; normalised: DMSO wells 0%, forskolin wells 100%; activation, % at 3 µM; 10% of 1,600 active; in the data active = activation above about 1.3%
* = called active by the depositor; . = no result shown; ! = not confirmed by another sample.

SMILES	NR5A2 inv ag	GalR3 antagonist	SRC3 inh	SRC2 inh	COUP-TFII inh	NCOA1 inh	GalR3 antag conf	HEK-CNG parental
CCCN1CCS(=O)(=O)N(Cc2cn(Cc3ccc(C)cc3)nn2)C(C(=O)OC)C1 (stereo not drawn)	.	.	.	18.2	-15.3	.	.	.
COc1cc(/C=C2\SC(=S)N(CCC(=O)NC3CCCC3)C2=O)cc(OC)c1OC	8.4	-7.3	57.7	-3.0	3.2	7.0	.	.
O=C(CN1CCC(C(=O)c2ccc3c(c2)OCCO3)CC1)NCc1ccccc1	-2.7	-8.2	8.2	8.9	-5.2	5.0	.	.
COc1ccccc1NC(=O)Cc1nc(CCl)cs1	-8.9	13.7*	1.7	-33.0	4.4	-8.8	11.8	-0.4
O=C(O)/C=C/C(=O)c1ccc2c(c1)CCc1ccccc1-2	-34.4	24.6*	-61.2	-16.9	-11.4	-49.2	15.7*	0.5
C[C@@H]1CN([C@@H](C)CO)C(=O)CCCn2nncc2CO[C@H]1CN(C)C(=O)Nc1ccc(N2CCN(C)CC2)cc1	.	-3.2	.	14.6	8.2	.	.	.
CCOC(=O)CC(N)c1ccc(OC)cc1 (stereo not drawn)	-1.2	13.9*	5.0	-8.7	12.2	-78.5	12.7*	-0.2
COc1ccc(C(C)(O)c2nc(-c3ccc(S(C)(=O)=O)cc3)cs2)cc1 (stereo not drawn)	23.6	-4.3	-15.6	13.9	-5.8	2.1	.	.
COc1ccc(NC(=O)c2ccc(CNc3c(NC4CCCCC4)c(=O)c3=O)cc2)c(OC)c1	-7.8	14.0*!	-13.4	-35.1	-3.0	-8.0	4.4	0.0
NC(=O)C1CCN(C(=O)c2ccc3nc(N4CCCCC4)sc3c2)CC1	-48.6	16.5*	-46.3	-41.5	-24.1	-59.6	1.1	-0.2
N/C(=N\NS(=O)(=O)c1ccc(Cl)cc1)c1ccccn1	11.3	13.8*	25.1	-4.1	-1.7	-6.0	0.1	-0.1
O=[N+]([O-])c1cc(S(=O)(=O)NCc2ccco2)ccc1NN=Cc1ccccn1	.	-6.5	.	3.5	-8.8	.	.	.
Cc1c(C#N)c(N)nc2c3c(sc12)NC(=O)CC3c1ccc(Cl)cc1 (stereo not drawn)	-5.0	24.8*	-7.7	-50.5	-19.7	12.0	47.9*	0.3
Clc1ccccc1CNc1nc2ccccc2n2cnnc12	8.5	1.8	12.1	-10.6	2.5	-3.6	.	.
CC(C)=CC(=O)NCC1CCN(C(=O)C(=O)c2cc3ccccc3o2)CC1	.	0.1	.	16.4	3.4	.	.	.
CCOC(=O)Cn1nc(C)c(NC(=O)COc2cccc(Cl)c2)c1C	3.8	21.3*	22.1	-3.8	5.5	1.6	-0.3	0.1
CC(=O)Nc1ccc(NC(=O)c2csc([C@@H]3C[C@H](O)[C@@H](CO)O3)n2)cc1	11.3	-6.3	-8.2	-14.5	-4.7	-0.7	.	.
CS(=O)(=O)N1CCN(c2ccc([N+](=O)[O-])cc2F)CC1	0.2	-1.2	8.1	-13.3	-11.8	-1.0	.	.
COc1ccc(C(=O)C2CCCN(C(=O)c3ccoc3C)C2)cc1F (stereo not drawn)	-6.0	12.6*	21.0	-9.5	2.7	8.9	8.4	0.4
CN(Cc1ccncc1)C(=O)[C@@H]1CCCN1C(=O)[C@@H]1CCCN1	5.3	-5.8	.	-0.4	-2.0	.	.	.
CNC[C@H]1Oc2ccc(NC(=O)Nc3ccc4c(c3)OCO4)cc2C(=O)N([C@H](C)CO)C[C@@H]1C	-9.5	14.8*	-5.0	15.0	-9.4	3.8	7.5	-0.1
CCCN(C)C1CN(Cc2cn(Cc3ccccc3)nn2)S(=O)(=O)C1 (stereo not drawn)	-16.6	-4.5	.	13.9	-10.7	.	.	.
CCOCCCNC(=O)C1CCCN(S(=O)(=O)CC)C1 (stereo not drawn)	12.1	2.3	3.7	-10.3	8.6	-14.9	.	.
